IL1B secr inh = qHTS for Inhibitors of Inflammasome Signaling: IL-1-beta AlphaLISA Primary Screen; THP-1 LPS/ATP IL-1B secretion, AlphaLISA, 16 h; hits give low values; activity change, % at 57.5 µM; 4.7% of 360,000 active; AID 743279, 2014; in the data active = activity change below about -50%; inconclusive = mostly about -30% to -49%
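Secreted IL-1B measured by AlphaLISA bead assay after 16 h compound exposure of THP-1 cells; compounds (final up to 57.5 uM) added 1 h before LPS (250 ng/mL) and ATP (1.25 mM) stimulation; lower signal means less secretion.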
Giardia killer = Small Molecules that selectively kill Giardia lamblia: qHTS; activity change, % at 7.66 µM, hits read low; Giardia lamblia trophozoite viability; 0.15% of 340,000 active; in the data active = activity change below about -80%; inconclusive = between about -30% and that limit;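 also: parasites exposed to compound for two days anaerobically before the ATP read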
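Anaerobic 48 hrs incubation at 37 deg C of 100 trophozoites/well with test compounds; ATPLite 1-Step luminescence, 15-30 min RT, reports cellular ATP as viability.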
TDP1 block = qHTS Assay for Inhibitors of Tyrosyl-DNA Phosphodiesterase (TDP1); Tyrosyl-DNA phosphodiesterase 1 (Homo sapiens), Q9NUW8; recombinant TDP1, AlphaScreen DNA substrate cleavage; Potency, µM (highest dose often 130 µM), inactives show top-dose activity change, negative = inhibition, usual class: inhibitors; 0.28% of 350,000 active; also: potency is read from the fitted curve at half-maximal effect; nearly all actives have a fitted effect of over 40% in size
Target sequence (Q9NUW8 whole entry, looked up): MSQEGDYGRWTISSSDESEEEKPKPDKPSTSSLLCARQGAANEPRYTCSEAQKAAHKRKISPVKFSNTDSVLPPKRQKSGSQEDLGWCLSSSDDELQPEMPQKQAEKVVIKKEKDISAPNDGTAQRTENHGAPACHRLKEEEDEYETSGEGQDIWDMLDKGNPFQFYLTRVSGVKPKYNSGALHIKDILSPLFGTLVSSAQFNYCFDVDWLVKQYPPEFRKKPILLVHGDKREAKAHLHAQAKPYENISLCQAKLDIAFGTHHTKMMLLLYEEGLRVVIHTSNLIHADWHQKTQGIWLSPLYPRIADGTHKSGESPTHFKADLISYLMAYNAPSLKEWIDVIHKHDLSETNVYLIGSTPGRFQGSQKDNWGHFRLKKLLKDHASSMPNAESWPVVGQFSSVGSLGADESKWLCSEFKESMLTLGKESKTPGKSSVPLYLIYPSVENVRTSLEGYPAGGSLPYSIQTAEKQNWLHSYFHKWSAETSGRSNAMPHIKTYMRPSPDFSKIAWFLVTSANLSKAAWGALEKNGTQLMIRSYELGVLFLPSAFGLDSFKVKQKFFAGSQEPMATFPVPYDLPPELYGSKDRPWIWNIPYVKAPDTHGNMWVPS
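Steps: enzyme plus compound, 15 min RT; add biotin/phosphotyrosine-FITC oligonucleotide (15 nM final), react 5 min; add donor/acceptor beads (10 ug/ml final), 10 min; read AlphaScreen. Tdp1 at 1 nM final.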
DT40 TDP1 CPT = qHTS for Inhibitors of human tyrosyl-DNA phosphodiesterase 1 (TDP1): qHTS in cells in presence of CPT | chicken DT40 Tdp1-/-;hTDP1 cells + 20 nM CPT, ATP luminescence, 48 h | Potency, µM (series often up to 46.2 µM), for the others: top-dose activity change, negative = growth inhibition, hits mostly inhibitors | 12% of 420,000 active | AID 686979, 2013; also: potency is read from the fitted curve at half-maximal effect; nearly all actives have a fitted effect of over 55% in size
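Chicken DT40 Tdp1-/- cells stably complemented with human TDP1 were seeded at 400 cells/well in medium containing 20 nM camptothecin, exposed to pin-transferred compounds, and grown at 37 °C for at least 48 hr. Viability was read as ATP luminescence.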
ELG1 DNA repair = qHTS screen for small molecules that inhibit ELG1-dependent DNA repair in human embryonic kidney (HEK293T) cells expressing luciferase-tagged ELG1 | HEK293T ELG1-luciferase reporter, luminescence, 16 h; DNA damage induced by 5-fluorouridine | Potency, µM (doses to about 46.1 µM), inactives show top-dose activity change, negative = inhibition, most hits filed as inhibitors | 2.3% of 330,000 active; also: potency is read from the fitted curve at half-maximal effect; nearly all actives have a fitted effect of over 55% in size
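Reporter activity after DNA damage by 5-fluorouridine is monitored. Compound-treated cells incubate 16 hr at 37 °C, then ONE-Glo is added for 30 min before luminescence reading.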
TDP1 cell noCPT = qHTS for Inhibitors of human tyrosyl-DNA phosphodiesterase 1 (TDP1): qHTS in cells in absence of CPT; DT40 Tdp1-/- hTDP1 cells, no CPT, ATP luminescence, 48 h; Potency, µM (titrated, usually from 46.2 µM), without a hit: top-dose activity change, negative = growth inhibition, hits mostly inhibitors; 15% of 420,000 active; also: potency is read from the fitted curve at half-maximal effect; nearly all actives have a fitted effect of over 55% in size
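A cellular qHTS used chicken DT40 cells lacking endogenous Tdp1 but carrying stably transfected human TDP1. Compounds were applied without camptothecin, and cell growth kinetics were judged by ATP-dependent luminescence after ≥48 hr.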
* = called active by the depositor; i = inactive; ? = inconclusive; nt = no result given; [ ] = another dose, or the depositor's remark. Hits are enriched below; roughly 19% of the tested compounds scored in any of these assays. Unless noted, calls follow the shape of the dose curve; as a rule, active = well fitted curve in the direction sought with a large enough effect; inconclusive = small, poorly fitted or top-dose-only effect, or another doubt; inactive = no such curve, though single readings can be large; an effect the other way counts as inactive or inconclusive. % is scaled to controls: 0 for no effect and ±100 for the full control effect.

SMILES	IL1B secr inh	Giardia killer	TDP1 block	DT40 TDP1 CPT	ELG1 DNA repair	TDP1 cell noCPT
CCC(c1nnnn1-c1ccc2c(c1)OCCO2)N1CCc2ccccc2C1 (stereo not given)	4.1	nt	nt	?	nt	?
CCOC(=O)N1CCC(Nc2c(-c3ccc(C)cc3)c(=O)c2=O)CC1	4.7	-22.7	5.5%	?	?	?
COc1ccc(NC(=O)CSc2nc3ccccc3c(=O)n2CCCN2CCCCC2)c(OC)c1	-27.7	1.1	-1.8%	?	1.0%	?
Clc1ccc(CN2CC[C@H]3C=CCc4cccc(c43)C2)cc1	18.4	-25.8	4.6%	?	-1.6%	20.6µM*
Cc1ccnc2c1ccc1ccccc12	-26.2	-16.3	nt	-3.7%	20.6%	9.1%
O=C(NCC(=O)N1CCN(C(c2ccccc2)c2ccccc2)CC1)c1ccccc1F	-52.4*	-9.8	nt	?	?	29.1µM*
O=C(Nc1cc2c(cc1C(=O)c1cccc(Br)c1)OCCO2)c1ccccc1F	nt	nt	4.5%	nt	nt	nt
O=C(c1ccc(Cl)c(S(=O)(=O)N2CCCCCC2)c1)N1CCN(c2ccccn2)CC1	?	-10.4	-1.1%	?	20.6µM*	?
COc1cc(-c2cnc3ccccc3c2)cc2c1OCCN(C(=O)Cn1nccc1C)C2	nt	nt	nt	-10.6%[9.04 µM]	nt	-2.0%
CCCC(=O)NCCc1cc(OC)c(OC)cc1Br	2.0	1.3	1.2%	-11.4%	0.9%	-11.7%
COc1ccccc1N1CCN(C(=O)c2ccc3c(Cl)c4c(nc3c2)CCCC4)CC1	-87.1*	7.4	5.3%	?	?	?
CCn1nc(C)cc1C(=O)N1CCCC(C(=O)c2ccc3ccccc3c2)C1 (stereo not given)	-16.6	-19.3	nt	11.6µM*	?	7.31µM*
Cn1c(SCC(=O)NCC2CCCO2)ncc(C(=O)Nc2ccccc2)c1=O (stereo not given)	-74.4*	-15.8	nt	25.9µM*	?	23.1µM*
CN(c1ccccc1)S(=O)(=O)c1cccc(NC(=O)Cn2cnc3ccccc3c2=O)c1	-0.8	0.8	6.6%	20.6µM*	?	16.4µM*
COc1cc(/C=c2/sc3nc(-c4ccccc4)c(-c4ccccc4)n3c2=O)cc(OC)c1OC	3.0	2.1	4.1%	6.51µM*	2.0%	10.3µM*
Cc1ccccc1C(=O)N1CCN(c2ccc(NC(=O)CSc3ccc(Cl)cc3)cc2)CC1	-72.1*	-4.8	5.3%	16.4µM*	?	10.3µM*
O=C(CSc1nc2ccccc2c(=O)[nH]1)Nc1ccc(S(=O)(=O)N2CCCC2)cc1	38.2	10.8	10.2%	16.4µM*	-17.6%	?
Cc1ccc(NC(=O)c2cnn3c2NC(=C2CC2)C=C3C(F)F)cc1C	nt	nt	nt	-1.0%	nt	?
CCCCCCCCCC[n+]1ccc(/C=C/c2c[nH]c3ccccc23)c2ccccc21	nt	nt	nt	1.58µM*	nt	2µM*
CCOc1ccc(C(=O)OCC(=O)N2CC(C)OC(C)C2)cc1OCC (stereo not given)	1.7	-6.3	-6.9%	-4.4%	8.9%	-8.2%
CCCCC1CCC(C(=O)N2CC(=O)Nc3ccc(F)cc3C2c2ccc(F)cc2)CC1 (stereo not given)	nt	nt	2.9%	?	nt	?
CC1(C)CC2CC(C)(CN2C(=O)COC(=O)c2ccc(Cl)cc2N)C1 (stereo not given)	-13.7	6.7	2.1%	-15.0%	-13.7%	23.1µM*
COc1cc(C(=O)NCCc2c[nH]c3ccccc23)ccc1OCc1c(C)noc1C	-77.3*	2.0	7.7%	?	?	18.4µM*
Cc1ccc(OCCC(=O)Nc2cc(S(=O)(=O)N3CCOCC3)ccc2N2CCCC2)cc1	?	-14.3	nt	?	nt	14.6µM*
O=C(CCSCc1ccccc1Cl)NCCc1ccccc1	nt	nt	2.6%	0.4%	nt	-3.0%
SMILES	IL1B secr inh	Giardia killer	TDP1 block	DT40 TDP1 CPT	ELG1 DNA repair	TDP1 cell noCPT
COc1ccc(C(=O)Nc2ccc3[nH]c(-c4cccc(OC)c4)cc(=O)c3c2)cc1	80.7	-8.7	0.0%	1.03µM*	2.5%	0.651µM*
Cn1cc(C(=O)N2CCN(c3cccc(Cl)c3)CC2)c(=O)c2cc(S(=O)(=O)N3CCCC3)ccc21	nt	nt	0.0%	-20.4%	nt	-21.6%
CCOC(=O)C1CCN(C(=O)c2cc3ccc4cccnc4c3[nH]2)CC1	nt	nt	0.0%	-28.8%	nt	-28.9%
COc1ccccc1NC(=S)N1CCN(c2nc(-c3ccccc3)cs2)CC1	-3.0	9.9	6.0%	18.4µM*	-8.5%	16.4µM*
O=C(NC12CC3CC(CC(C3)C1)C2)C1CC(=O)N(c2ccccc2)C1 (stereo not given)	12.5	10.4	2.5%	-18.6%	-12.1%	-28.0%
CCc1cccc2c(C(O)c3c[nH]c4ccccc34)c[nH]c12 (stereo not given)	nt	nt	nt	4.47µM*	nt	11.2µM*
CC(=O)c1cccc(NC(=O)c2cccc3c(-c4cccnc4)coc23)c1	0.0	nt	nt	11.6µM*	nt	9.2µM*
O=C(Nc1ccc(S(=O)(=O)N2CCOCC2)cc1)c1cccc([N+](=O)[O-])c1	-3.7	-22.5	nt	?	?	-14.3%
COc1ccc(S(=O)(=O)N2CCCCCC2)cc1C(=O)N1CCN(c2ccccc2C)CC1	-1.4	-11.6	2.7%	?	?	20.6µM*
CC(=O)N1[C@H](C)C=C[C@]1(Cc1ccccc1)C(=O)O	19.4	5.3	-1.3%	-18.7%	10.5%	-18.5%
O=C(NCc1ccccc1)NC12CC3CC(CC(C3)C1)C2	-0.6	-14.4	nt	14.6µM*	-7.7%	20.6µM*
Cn1c(SCC(=O)NCc2ccco2)nnc1C1CCCC1	11.7	-5.8	0.8%	-1.1%	20.2%	4.1%
O=C(Nc1cccc2cccnc12)c1ccccc1Br	-7.1	10.3	nt	-24.3%	nt	?
O=C(NCC(c1ccco1)N1CCCC1)c1ccc(S(=O)(=O)Nc2ccccc2Cl)cc1 (stereo not given)	10.2	?	0.3%	?	?	-23.5%
CCOc1ccc(N2CC(C(=O)N3CCN(c4ccccn4)CC3)CC2=O)cc1 (stereo not given)	-4.3	-4.3	-0.2%	2.5%	1.8%	-5.3%
CCOP(=O)(OCC)c1nc(-c2cccc3ccccc23)oc1NCc1ccc(OC)cc1	-75.0*	16.8	-2.6%	?	?	?
Nc1nccc2c1ncn2C1OC(CO)C(O)C1O (stereo not given)	?	nt	nt	7.31µM*	nt	5.8µM*
OC1O[C@H](c2ccc3c(c2)OCO3)[C@H]2CO[C@H](c3ccc4c(c3)OCO4)[C@@H]12 (stereo not given in full)	5.1	2.1	1.2%	?	-23.2%	20.6µM*
Cc1cc(-n2c(SCC(=O)NCCC3=CCCCC3)nc3n[nH]c(C)c3c2=N)ccc1Cl	13.6	-12.9	4.1%	16.4µM*	-0.8%	8.2µM*
